# Tgondii IFNg: inhibitors of Toxoplasma gondii growth with IFN-gamma; Toxoplasma gondii growth in IFN-gamma-treated host cells; active compounds read low; activity change, negative = inhibition, % (concentration not given with the values); hit rate 3.8% among 69,000; in the data active = activity change below about -70%, passing the limit was not always enough;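 also: host cells are HeLa cells infected with Toxoplasma gondii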
# * = called active by the depositor; ! = a repeat was not active. Many of the other results were omitted from the sample, so hits are more common in it than they were.
SMILES,Tgondii IFNg
C[C@@H]1CCCCO[C@@H](CN(C)Cc2ccc3c(c2)OCO3)[C@@H](C)CN([C@@H](C)CO)C(=O)c2cc(NS(=O)(=O)c3cn(C)cn3)ccc2O1,232.9
CCCCCCCCC(=O)Oc1ccc2c(C)cc(=O)oc2c1,-14.3
CSc1ncc(C(=O)Nc2cccc(C(=O)N3CCCCC3)c2)cn1,12.6
CCOC(=O)CNC(=O)N1CCC2(CC1)Nc1cc(F)ccc1-n1cccc12,204.2
CC(C)C(C(=O)N[C@H](C)C(=O)N1CCCC(C(=O)CS(C)(=O)=O)C1)c1ccccc1 (stereo not given in full),-31.8
COc1ccc(N2CCN(C(=O)CN3CCC(Cc4cc(N)nc(C)n4)CC3)CC2)cc1,19.3
CN(C)c1cc(OC2CCN(C(=O)c3c[nH]c4ccccc34)C2)ncn1 (stereo not given),-84.0*
Cc1ccc(CNC2CCc3[nH]c(=O)ccc3C2)o1 (stereo not given),1.7
Cc1ccc(NC(=O)Cn2ncc3c(N4CCCC4)ncnc32)cc1Cl,-54.9
COc1ccc(C2c3[nH]c4ccccc4c3CCN2C(=O)c2ccc(Br)cc2)cc1 (stereo not given),-88.8*
CC(C)CCCC(C)[C@H]1CCC2C3C(=O)C=C4C[C@@H](O)CC[C@]4(C)C3CC[C@@]21C (stereo not given in full),-18.0
CCCN(Cc1cccnc1)C(=O)c1ccc(Cl)cc1OC,-2.2
COc1ccccc1/C=C/CN1CCC2(CC1)C(=O)NCCN2C,0.3
CCc1ccccc1NC(=O)N1CCc2nc(-c3cccc(OC)c3)sc2C1,30.0
CC(C)(C)CC(Nc1nc(-c2cccnc2)nc2c1CNC2)c1cccnc1 (stereo not given),-17.7
CCN1c2ccc(F)cc2C(=O)NC12CCN(C(=O)c1cc(C)cc(C)c1)CC2,29.1
CCOC(=O)c1nn(CCCc2ccccc2)c2c1CN(C(=O)c1cccnc1)CC2,-4.1
NC(=O)N/N=C/c1ccc([N+](=O)[O-])o1,-72.5*!
CC(C)c1cc(C(=O)NCCS(=O)(=O)N2CCCCC2C)nc2ncnn12 (stereo not given),-1.4
CCCCN(C1CCN(C(C)=O)CC1)S(=O)(=O)c1ccc2[nH]c(=O)ccc2c1,87.1
COc1ccc(-c2nc(CNS(=O)(=O)c3ccc(C(C)C)cc3)c(C)o2)cc1,-74.7*
CC(C)Oc1ccc(NC(=O)c2nc3c(n2C(C)C)CCN(C(=O)c2ccccc2)C3)cc1,-89.1*
CN1CCCN(c2ncccc2CNC(=O)c2c[nH]c3ccccc23)CC1,-42.3
CC(=O)N1CCC(C(=O)NCc2ccccc2)(N(CCc2ccccc2Cl)C(=O)c2ccc(C)cc2)CC1,3.4
CC(C)Cc1ccc(C(=O)C(C)N2CCN(c3ccc(C(F)(F)F)cn3)CC2)cc1 (stereo not given),-42.7
SMILES,Tgondii IFNg
CC(C)CC(NC(=O)OCC1c2ccccc2-c2ccccc21)C(=O)O (stereo not given),-0.1
O=C(NCCc1csc(-c2ccc(F)cc2)n1)c1cccc(F)c1,-89.8*
NC(=O)c1cncc(N2Cc3cnn(Cc4ccc(F)cc4)c3C2)n1,7.6
COc1ccc(C(=O)NCC(c2ccc(F)cc2)N2CCCCC2)cn1 (stereo not given),-4.9
C[C@@H]1CN([C@H](C)CO)C(=O)CCCn2nncc2CO[C@H]1CN(C)C(=O)c1ccc(N2CCN(C)CC2)cc1,-26.5
COc1ccc(OCC(=O)Nc2cccc(-c3nnc4c5ccccc5c(C)nn34)c2)cc1,-76.4*
O=C(NC1CCCCCC1)c1nc(Nc2ccc(F)cc2)c2ccccc2n1,-20.0
COc1cccc(C(=O)NCCc2csc(-c3cccc(F)c3)n2)c1,-48.3
COCC(=O)Nc1cccc(-c2ccc(OC)c3ncccc23)c1,4.4
CO[C@@H]1CN(C)C(=O)c2cc(NC(C)=O)ccc2OC[C@H](C)N(Cc2ccncc2)C[C@H]1C,-65.7
CCN1c2ccccc2C(=O)NC12CCN(C(=O)NCc1cccc(F)c1)CC2,85.8
O=C(CN1C(=O)CCc2cc(Br)ccc21)N1CCN(c2ccccc2)CC1,-42.6
CN(Cc1ncc[nH]1)Cc1ccc(-c2ccccc2Cl)o1,-30.4
O=C(N[C@H]1CC[C@H](CCNS(=O)(=O)c2ccc(F)cc2)O[C@@H]1CO)C1CCC1,-32.9
CCn1c(=O)c(-c2ccn[nH]2)cc2c(C)nc(N)nc21,-74.4*
Cc1ccccc1NC(=O)N1C[C@@H](O)[C@H](NC2Cc3ccccc3C2)C1,11.7
C[C@@H]1CN([C@@H](C)CO)C(=O)CCCn2nncc2CO[C@H]1CN(C)Cc1ccc2c(c1)OCCN2C,60.7
COc1ccc(-c2nc(Cn3c(=O)c4c(C)cc(C)nc4n(C)c3=O)c(C)o2)cc1,1.5
Cc1cccc(CN2C[C@H]3[C@H](C(=O)Nc4ccccc4)CCS(=O)(=O)[C@H]3C2)c1,-114.7*
Cc1ccc(-c2coc(-c3ccc(NC(=O)Nc4ccccc4)cc3)n2)cc1,16.2
COc1cccc(-n2c(=O)c(C(=O)NCc3cc(F)cc(F)c3)c(O)c3cccnc32)c1,-101.3*
Cc1cc(C)n(Cc2nc(-c3ccc(NC(=O)c4ccc(F)cc4Cl)cc3)oc2C)n1,65.6
CCC(CC)NC(=O)C1CC(=O)N(CCc2c[nH]c3ccc(Cl)cc23)C1 (stereo not given),76.7
Clc1ccc(-c2csc(-c3ccc(-n4cncn4)nc3)n2)cc1,3.9
Cc1ccc(C(=O)Nc2ccc(N3CCC(N(C)Cc4cn(C)nc4C)CC3)cc2)c(C)c1,9.2
SMILES,Tgondii IFNg
CCCCNc1cc(=O)n(C)c(=O)n1C,2.7
Oc1cccc(Nc2ncnc3ccccc23)c1,-10.4
CCc1oc2c(Cl)cc(-n3cnnc3)cc2c1C,-85.1*
COc1ccc(C(=O)N(Cc2cccc(F)c2)C2(C(=O)NCc3ccccc3)CCN(C(C)=O)CC2)cc1,-53.4
COCCNC(=O)C1CN(Cc2cccc(C)n2)Cc2ccnn2C1 (stereo not given),6.6
Cc1ccc2[nH]c(C(=O)NCc3cccnc3)c(NC(=O)c3ccc(Cl)cc3)c2c1,-15.7
CC(=O)Nc1cccc(-c2cc(C(F)(F)F)cc3[nH]cnc23)c1,-77.3*
CO[C@@H](CN(C)Cc1nccs1)[C@@H](C)CN([C@H](C)CO)S(=O)(=O)c1ccc(F)cc1,-6.6
c1cc(-c2ccc(-c3ncnc4ccsc34)cc2)[nH]n1,-82.3*
Clc1ccc(C2=NC(c3ccc4c(c3)OCO4)N=C(c3ccc(Cl)cc3)S2)cc1,6.5
O=C(c1ccc(Br)cc1)N1CCc2c([nH]c3ccccc23)C1c1cccnc1 (stereo not given),-85.6*
CN1[C@@H]2Cn3c(ccc(/C=C/c4ccccc4)c3=O)[C@H]1[C@@H](C(=O)NC1Cc3ccccc3C1)[C@@H]2CO,-35.6
CCOC(=O)N1CCN(C(=O)c2ccc(N3CCC(NCCCn4cccn4)CC3)cc2)CC1,-1.2
O=C1C(=O)N2C(=C1C(=O)N1CCCCCC1)c1ccccc1CC21CCCC1,117.3
COc1ccc(-c2ccc([C@H]3[C@@H](C#N)N(C(=O)NC(C)C)[C@H]3CO)cc2)cc1,-75.7*
CN(Cc1cccnc1)C1CCN(S(C)(=O)=O)C(C(=O)O)C1 (stereo not given),-1.3
CCCCOc1cc(C(F)(F)F)nc2ccc(CSc3nc4ccccc4[nH]3)cc12,-86.3*
CN(C)CC/C=C1\c2ccccc2Sc2ccc(Cl)cc21,-77.1*!
CCOC(=O)Cn1c(=O)c2c(nc3n2CCCCN3c2ccc(OCC)cc2)n(C)c1=O,-14.1
COc1ccc(OCC(=O)N2CCC3(CC2)Nc2cc(C)ccc2-n2cccc23)cc1,30.8
Cc1ccc(CN2CCC3(CC2)CC(N2CCCC2)CO3)s1 (stereo not given),-5.5
Cn1cc(CCNC(=O)Cn2nnc(-c3ccccc3)n2)c2cc(F)ccc21,30.8
CCOc1ccc(C(=O)Nc2ccc(N3CCN(C(C)=O)CC3)cc2)cc1[N+](=O)[O-],-13.5
CN(Cc1cncnc1)Cc1cnc2n1CCN(C(N)=O)CC2,57.4
